From PubChem BioAssay AID1159580 (chemical genetic matrix, 2015)
About 2,000 (36%) of roughly 5,500 compounds were called active. Roughly 18% stayed inconclusive and do not appear here. Rule as the data show it: active = normalized growth mostly below about 0.91 (no sharp cut-off); inconclusive = no clear call, values can overlap the other calls; inactive = mostly above about 0.92. The list shows a part of the results.

Test: chemical genetic growth profiling, strain panel (AID 1159580);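 also: tested at 20 µM; growth read once vehicle control cultures reached saturation at 30 °C; 1 = growth at the plate median or of vehicle wells; lower values mean less growth of the strain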
Details: S. cerevisiae deletion strains, growth OD

Measured: normalized growth

CCN(CC)CCNC(=O)c1ccc(NC(C)=O)cc1
inactive: locus YAL040C, strain CLN3, stronger effect = lower value 0.985 | locus YDR150W, strain NUM1, stronger effect = lower value 0.975 | locus YER002W, strain NOP16, stronger effect = lower value 0.969 | locus YGR078C, strain PAC10, stronger effect = lower value 0.985 | locus YGR229C, strain SMI1, stronger effect = lower value 1.01 | locus YHR030C, strain SLT2, stronger effect = lower value 0.999 | locus YHR079C, strain IRE1, stronger effect = lower value 1.03 | locus YJL095W, strain BCK1, stronger effect = lower value 1.02 | locus YJR066W, strain TOR1, stronger effect = lower value 0.971 | locus YLR113W, strain HOG1, stronger effect = lower value 1.03 | locus YMR307W, strain GAS1, stronger effect = lower value 1.01 | locus YNL175C, strain NOP13, stronger effect = lower value 0.983 | locus YNL183C, strain NPR1, stronger effect = lower value 0.959 | locus YNL197C, strain WHI3, stronger effect = lower value 0.984 | locus YNL224C, strain SQS1, stronger effect = lower value 1.01 | locus YOR083W, strain WHI5 (second series), stronger effect = lower value 0.979 | locus YOR231W, strain MKK1, stronger effect = lower value 1.04 | locus YPL256C, strain CLN2, stronger effect = lower value 1.08
